Test in all cases: NCI-60 one-dose screen, 48 h (100 = growth as untreated, 0 = no growth, -100 = all killed)
One experiment has as its system K-562 leukemia. The note with it: 10 µM unless noted.
For another experiment, the system named is MALME-3M melanoma. Conditions: 10 µM unless noted.
The test system of another experiment is MDA-MB-231 breast. The note with it: 10 µM unless noted.
For the next experiment, the system named is RXF 393 renal. Conditions: 10 µM unless noted.
Another experiment relates to SF-268 CNS. Conditions: 10 µM unless noted.
The subject of another experiment is SF-539 CNS. The note with it: 10 µM unless noted.
The test system of a further experiment is UACC-257 melanoma. The note with it: 10 µM unless noted.
In a further experiment the test system is M14 melanoma. Conditions: 10 µM unless noted.
Another experiment concerns HCT-15 colon. The note with it: 10 µM unless noted.
Another experiment concerns HT29 colon. The note with it: 10 µM unless noted.
A further experiment concerns SNB-75 CNS. The note with it: 10 µM unless noted.
In the next experiment the test system is SNB-19 CNS. The note with it: 10 µM unless noted.
Another experiment relates to PC-3 prostate. Conditions: 10 µM unless noted.
For another experiment, the system named is UACC-62 melanoma. Conditions: 10 µM unless noted.
For the next experiment, the system named is LOX IMVI melanoma. Conditions: 10 µM unless noted.
The next experiment deals with SK-MEL-28 melanoma. The note with it: 10 µM.
In another experiment the test system is SK-MEL-2 melanoma. The note with it: 10 µM unless noted.
The subject of the next experiment is U251 CNS. Conditions: 10 µM unless noted.
In another experiment the test system is SK-MEL-5 melanoma. Conditions: 10 µM unless noted.
Another experiment has as its system SF-295 CNS. The note with it: 10 µM unless noted.

Molecules are shown by their SMILES. About 83,000 compounds went through this panel and 20% of them were active in at least one assay; those are over-represented in the sample as a whole.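 96-well plates, one dose, 48 hours. Percent growth reported; active if below 10.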 Values without a mark were called inactive. Calls of active or inactive are those of the source.

As to `O=Nc1c(O)ccc2ccccc12.O=Nc1c(O)ccc2ccccc12.O=Nc1c([O-])ccc2ccccc12.[Fe+3]`, the growth in the experiment on K-562 leukemia is 115%; with MALME-3M melanoma, 95.8%; with MDA-MB-231 breast it was 86.9%; with RXF 393 renal, 110%; in the experiment on SF-268 CNS it was 106%; with SF-539 CNS, 96%. In addition, the growth was 110% in the experiment with UACC-257 melanoma; 97.2% in the experiment on M14 melanoma; 105% in the experiment with HCT-15 colon; 109% in the experiment on HT29 colon; 72.7% in the experiment with SNB-75 CNS; 109% in the experiment on SNB-19 CNS. The growth in the experiment with PC-3 prostate was 88.9%; in the experiment on UACC-62 melanoma, 95.6%; in the experiment on LOX IMVI melanoma, 98.8%; in the experiment with SK-MEL-28 melanoma it was 104%; in the experiment with SK-MEL-2 melanoma, 107%.

For `CCN(CC)c1cc(C)c2cc(NC(=O)c3cccc(OC)c3)ccc2n1`, the growth in the experiment on K-562 leukemia was 13.4%; in the experiment with MALME-3M melanoma, 82.5%; with MDA-MB-231 breast it was 55.5%; in the experiment with RXF 393 renal, 51.3%; in the experiment with SF-268 CNS, 63.2%; with SF-539 CNS, 77.3%. Moreover, the growth is 105% with UACC-257 melanoma; 77.3% in the experiment with M14 melanoma; 61.4% with HCT-15 colon; 67.8% in the experiment with HT29 colon; 81.6% in the experiment on SNB-75 CNS; 84.3% in the experiment on SNB-19 CNS. Besides, the growth in the experiment on U251 CNS is 55%; with PC-3 prostate it was 39.5%; with SK-MEL-5 melanoma, 57.3%; with SK-MEL-28 melanoma, 85.2%; with SK-MEL-2 melanoma, 98.6%.

`CCCCCCc1cc2cc(-c3nc4ccccc4[nH]3)c(=Nc3ccccc3C)oc2cc1O`: the growth in the experiment with K-562 leukemia was 7.87% (active); in the experiment with MALME-3M melanoma, -29.3% (active); in the experiment with MDA-MB-231 breast, 41.6%; in the experiment on RXF 393 renal, 28.5%; in the experiment with SF-268 CNS, 65.5%; with SF-539 CNS, 75.3%. Moreover, the growth in the experiment with UACC-257 melanoma is 4.39% (active); in the experiment on M14 melanoma, 9.12% (active); with HCT-15 colon, 31.2%; with HT29 colon, 2.75% (active); with SNB-75 CNS, 47.8%; with SNB-19 CNS it was 71.7%. The growth in the experiment with U251 CNS is 34%; in the experiment on PC-3 prostate it was 37.6%; in the experiment with SK-MEL-5 melanoma, 41.7%; in the experiment with LOX IMVI melanoma, 25.5%; in the experiment with SK-MEL-28 melanoma it was -10.3% (active); in the experiment with SK-MEL-2 melanoma, 47.2%.

In the case of `COc1ccc(C(O)(CCC(C)C)C(CN2CCOCC2)c2ccc(Cl)cc2)cc1` (centres undefined), the growth in the experiment on K-562 leukemia is 15.3%; with MALME-3M melanoma it was 39.2%; with MDA-MB-231 breast it was 68.5%; with RXF 393 renal, 88.3%; in the experiment with SF-268 CNS, 80.2%; in the experiment on SF-539 CNS, 64.7%. Moreover, the growth is 69.4% in the experiment on UACC-257 melanoma; 37.1% with M14 melanoma; 35.6% in the experiment with HCT-15 colon; 9% (active) in the experiment with HT29 colon; 74.4% with SNB-75 CNS; 83.6% with SNB-19 CNS. Further, the growth with U251 CNS is 66.1%; in the experiment with PC-3 prostate, 53.8%; in the experiment on SK-MEL-5 melanoma it was 65.5%; in the experiment on UACC-62 melanoma it was 60.9%; with LOX IMVI melanoma it was 52.2%; in the experiment on SK-MEL-28 melanoma, 54.1%. The growth in the experiment on SK-MEL-2 melanoma is 2.58% (active).

Take `Nc1ccn(C2O[C@H](CO)[C@@H](O)[C@H]2O)c(=O)n1` (some centres undefined): the growth is 74.3% with K-562 leukemia; 109% with MALME-3M melanoma; 82.8% in the experiment with MDA-MB-231 breast; 50.1% in the experiment on RXF 393 renal; 86.2% with SF-268 CNS; 58.5% with SF-295 CNS. The growth in the experiment on SF-539 CNS was 73.1%; in the experiment on UACC-257 melanoma, 90.1%; with HT29 colon, 106%; in the experiment on SNB-75 CNS it was 76.9%; in the experiment with SNB-19 CNS, 101%; with U251 CNS it was 48.9%. The growth with PC-3 prostate is 85.6%; with SK-MEL-5 melanoma it was 89.9%; with UACC-62 melanoma, 95.9%; in the experiment on LOX IMVI melanoma, 75.5%; in the experiment with SK-MEL-28 melanoma it was 76.4%; in the experiment with SK-MEL-2 melanoma, 110%.

In the case of `Nc1ccc(-c2nn3c(CCC(=O)c4nc5ncccc5[nH]4)nnc3s2)c(O)c1`, the growth in the experiment on K-562 leukemia was 105%; with MALME-3M melanoma, 93%; with MDA-MB-231 breast it was 71.2%; in the experiment with RXF 393 renal it was 84.9%; in the experiment with SF-268 CNS, 73.5%; with SF-295 CNS, 97.1%. Further, the growth was 89.1% in the experiment on SF-539 CNS; 101% with UACC-257 melanoma; 95.8% in the experiment on HCT-15 colon; 103% in the experiment with HT29 colon; 70.3% with SNB-75 CNS; 88.2% in the experiment on SNB-19 CNS. Also, the growth in the experiment with U251 CNS was 103%; in the experiment on PC-3 prostate, 82.8%; with UACC-62 melanoma, 92.9%; in the experiment with LOX IMVI melanoma it was 85.2%; in the experiment with SK-MEL-28 melanoma, 105%; in the experiment on SK-MEL-2 melanoma, 100%.

For the compound `CCOC(=O)c1c(Cl)c2c(n1Cc1ccccc1)-c1oncc1CCC2`, the growth in the experiment on K-562 leukemia was 18.6%; in the experiment with MALME-3M melanoma it was 42.3%; in the experiment with MDA-MB-231 breast, 64.4%; in the experiment with RXF 393 renal, 64.3%; in the experiment with SF-268 CNS, 86.7%; in the experiment with SF-539 CNS it was 74%. The growth in the experiment on UACC-257 melanoma was 79.7%; with M14 melanoma, 55.3%; with HCT-15 colon, 36.1%; in the experiment on HT29 colon, 25.8%; in the experiment on SNB-75 CNS, 69.1%; in the experiment on SNB-19 CNS, 83.2%. In addition, the growth in the experiment with U251 CNS was 64.5%; with PC-3 prostate, 65.6%; in the experiment with SK-MEL-5 melanoma, 53.1%; with UACC-62 melanoma, 49.2%; in the experiment with LOX IMVI melanoma it was 66.7%; in the experiment with SK-MEL-28 melanoma it was 44.7%. The growth in the experiment with SK-MEL-2 melanoma is 52.7%.

In the case of `CCOc1ccccc1CN1CCc2nc3cc(C(C)(C)C)[nH]n3c(=O)c2C1`, the growth is 87.2% with K-562 leukemia; 107% in the experiment on MALME-3M melanoma; 92.3% with MDA-MB-231 breast; 93.5% in the experiment on RXF 393 renal; 105% in the experiment with SF-268 CNS; 93.7% in the experiment on SF-539 CNS. The growth in the experiment on UACC-257 melanoma was 108%; in the experiment on M14 melanoma, 91.6%; with HCT-15 colon, 97.4%; with HT29 colon, 94.8%; with SNB-75 CNS, 105%; in the experiment with SNB-19 CNS, 94.8%. The growth in the experiment with U251 CNS was 104%; in the experiment with PC-3 prostate it was 109%; in the experiment on SK-MEL-5 melanoma, 101%; in the experiment with UACC-62 melanoma it was 102%; in the experiment with LOX IMVI melanoma, 96.7%; with SK-MEL-28 melanoma it was 112%. In the experiment on SK-MEL-2 melanoma, the growth is 98.3%.

In the case of `O=C(NC1CCN(Cc2ccccc2)CC1)c1cc(C(=O)NC2CCN(Cc3ccccc3)CC2)cc(C(=O)NC2CCN(Cc3ccccc3)CC2)c1`, the growth in the experiment with K-562 leukemia is 64.6%; in the experiment with MALME-3M melanoma, 77.9%; in the experiment on MDA-MB-231 breast it was 90.3%; in the experiment on RXF 393 renal, 60.1%; with SF-268 CNS it was 71.4%; with SF-539 CNS, 90.5%. Besides, the growth in the experiment with UACC-257 melanoma was 81.2%; in the experiment on M14 melanoma, 83.2%; in the experiment with HCT-15 colon, 78.2%; in the experiment with HT29 colon it was 75%; with SNB-75 CNS, 68%; with SNB-19 CNS it was 85.7%. In addition, the growth was 72.4% in the experiment with U251 CNS; 74.4% with PC-3 prostate; 85.2% in the experiment on SK-MEL-5 melanoma; 84.9% in the experiment with UACC-62 melanoma; -69.6% (active) in the experiment with LOX IMVI melanoma; 95.6% with SK-MEL-28 melanoma. Further, the growth in the experiment with SK-MEL-2 melanoma was 73.6%.
